According to PubChem BioAssay:
Calls of active or inactive are those of the source.

Tests used:
[1] = test system: Human papillomavirus type 1a protein E7 (residues 44-93); test: small molecules binding HPV E7 44-93 – biochemical, small-molecule microarray, residues 44-93, 635 nm fluorescence, primary screen (AID 1108); conditions: fluorescence 635 nm, higher = more signal;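 further: E7 fragment applied at 1 µg/mL in TBST for 1 h at 4 C; score combines spot fluorescence with its signal to noise ratio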
[2] = hepatitis C replication reporter changes, two-sided – Huh7 cells, luciferase reporter, HCV replication inhibitor project, primary screen (AID 1109); conditions: Huh7 HCV replicon luciferase reporter, 48 h; higher = more signal;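 further: huh7 hepatoma cells harbouring a luciferase neomycin HCV replicon reporter; luciferase luminescence as measure of HCV replicon replication; test concentration not given here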
[3] = molecular target: Left-right determination factor 2 (Homo sapiens) (UniProt O00292); test: small molecules binding LEFTY2 protein – biochemical, small-molecule microarray, 635 nm fluorescence scan, primary screen (AID 1110); conditions: higher = more signal
Sequence of Left-right determination factor 2 (Homo sapiens) (O00292 whole entry, looked up): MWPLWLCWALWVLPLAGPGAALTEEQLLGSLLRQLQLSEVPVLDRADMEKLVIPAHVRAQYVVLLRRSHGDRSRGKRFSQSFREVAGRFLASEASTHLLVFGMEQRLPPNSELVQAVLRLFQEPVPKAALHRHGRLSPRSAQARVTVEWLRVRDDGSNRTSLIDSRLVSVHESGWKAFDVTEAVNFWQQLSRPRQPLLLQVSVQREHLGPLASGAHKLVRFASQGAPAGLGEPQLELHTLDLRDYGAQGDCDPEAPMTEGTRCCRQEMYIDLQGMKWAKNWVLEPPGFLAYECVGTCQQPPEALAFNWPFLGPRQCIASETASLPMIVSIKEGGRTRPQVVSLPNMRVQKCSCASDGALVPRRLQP

[4] = molecular target: Calmodulin-1 (Homo sapiens) (UniProt P0DP23); test: small molecules binding calmodulin-1 with EGTA – biochemical, small-molecule microarray, Cy5-labelled CALM1, profiling panel (AID 1111); conditions: Cy5-CALM1 binding fluorescence, higher = more signal;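 further: labelled calmodulin applied in Tris saline Tween buffer holding calcium plus EGTA and DTT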
[5] = molecular target: Calmodulin-1 (Homo sapiens) (UniProt P0DP23); test: small molecules binding Ca-loaded calmodulin-1 – biochemical, small-molecule microarray, Cy5-labelled CALM1, plus calcium, artefact control for SMM control-protein annotation, profiling panel (AID 1112); conditions: Cy5-CALM1 binding fluorescence, higher = more signal;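 further: score merges spot fluorescence with signal to noise from triplicate slides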
[6] = probe aWnt5a binding to arrayed compounds – biochemical, biotinylated probe, 635/667 nm fluorescence, primary screen (AID 1113); conditions: small-molecule microarray, higher = more signal;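 further: score merges 667 nm fluorescence intensity with signal-to-noise per printed feature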
[7] = probe aShh binding to arrayed compounds – biochemical, biotinylated probe, 635/667 nm fluorescence, primary screen (AID 1114); conditions: small-molecule microarray, higher = more signal;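 further: probe is biotin-labelled aShh protein from a stem cell growth factor screen; measures binding of labelled protein to compounds printed on the slide; score merges feature fluorescence at 667 nm with signal-to-noise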
[8] = probe aNog binding to arrayed compounds – biochemical, biotinylated probe, 635/667 nm fluorescence, primary screen (AID 1115); conditions: small-molecule microarray, higher = more signal;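 further: probe is biotinylated aNog protein used at 0.15 µg/mL for 1 h at 4 C; z-score combines 667 nm fluorescence of each spot with its signal to noise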
[9] = molecular target: Torsin-1A-interacting protein 1 (Homo sapiens) (UniProt Q5JTV8); test: compound microarray binding of lysate hLAP1 – cell lysate, small-molecule microarray, COS7 lysate, 635/667 nm fluorescence, primary screen (AID 1116); conditions: 635 nm fluorescence, higher = more signal
Sequence of Torsin-1A-interacting protein 1 (Homo sapiens) (Q5JTV8 whole entry, looked up): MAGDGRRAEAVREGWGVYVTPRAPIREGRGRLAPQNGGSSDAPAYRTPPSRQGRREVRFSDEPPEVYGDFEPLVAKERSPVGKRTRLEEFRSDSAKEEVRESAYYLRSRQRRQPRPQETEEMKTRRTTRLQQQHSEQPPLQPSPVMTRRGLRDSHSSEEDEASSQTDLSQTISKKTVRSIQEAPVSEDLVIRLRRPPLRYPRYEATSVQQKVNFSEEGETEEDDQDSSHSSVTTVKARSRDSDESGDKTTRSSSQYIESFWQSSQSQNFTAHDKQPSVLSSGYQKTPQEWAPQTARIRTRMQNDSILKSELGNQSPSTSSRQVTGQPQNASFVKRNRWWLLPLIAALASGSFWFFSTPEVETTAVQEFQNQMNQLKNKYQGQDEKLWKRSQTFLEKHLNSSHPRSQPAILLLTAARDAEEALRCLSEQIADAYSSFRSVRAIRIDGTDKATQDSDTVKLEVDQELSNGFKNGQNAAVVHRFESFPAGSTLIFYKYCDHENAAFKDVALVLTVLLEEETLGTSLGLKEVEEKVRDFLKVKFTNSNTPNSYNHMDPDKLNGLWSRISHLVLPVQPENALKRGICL

[10] = molecular target: Alpha-bungarotoxin (Bungarus multicinctus) (UniProt P60615); test: compounds binding labelled alpha-BTX control protein – biochemical, small-molecule microarray, Alexa647 label, 635/667 nm fluorescence, artefact control for SMM control protein annotation, profiling panel (AID 1117); conditions: alpha-BTX-A647 binding fluorescence, higher = more signal
Sequence of Alpha-bungarotoxin (Bungarus multicinctus) (P60615 whole entry, looked up): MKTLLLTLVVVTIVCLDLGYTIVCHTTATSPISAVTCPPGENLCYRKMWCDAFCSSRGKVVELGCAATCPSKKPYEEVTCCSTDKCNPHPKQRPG

[11] = molecular target: Albumin (Bos taurus) (UniProt P02769); test: compounds binding labelled BSA control protein – biochemical, small-molecule microarray, Alexa647 label, 635/667 nm fluorescence, artefact control for SMM control protein annotation, profiling panel (AID 1118); conditions: BSA-A647 binding, fluorescence 635 nm, higher = more signal;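 further: score merges 667 nm emission intensity and signal-to-noise per printed compound spot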
Sequence of Albumin (Bos taurus) (P02769 whole entry, looked up): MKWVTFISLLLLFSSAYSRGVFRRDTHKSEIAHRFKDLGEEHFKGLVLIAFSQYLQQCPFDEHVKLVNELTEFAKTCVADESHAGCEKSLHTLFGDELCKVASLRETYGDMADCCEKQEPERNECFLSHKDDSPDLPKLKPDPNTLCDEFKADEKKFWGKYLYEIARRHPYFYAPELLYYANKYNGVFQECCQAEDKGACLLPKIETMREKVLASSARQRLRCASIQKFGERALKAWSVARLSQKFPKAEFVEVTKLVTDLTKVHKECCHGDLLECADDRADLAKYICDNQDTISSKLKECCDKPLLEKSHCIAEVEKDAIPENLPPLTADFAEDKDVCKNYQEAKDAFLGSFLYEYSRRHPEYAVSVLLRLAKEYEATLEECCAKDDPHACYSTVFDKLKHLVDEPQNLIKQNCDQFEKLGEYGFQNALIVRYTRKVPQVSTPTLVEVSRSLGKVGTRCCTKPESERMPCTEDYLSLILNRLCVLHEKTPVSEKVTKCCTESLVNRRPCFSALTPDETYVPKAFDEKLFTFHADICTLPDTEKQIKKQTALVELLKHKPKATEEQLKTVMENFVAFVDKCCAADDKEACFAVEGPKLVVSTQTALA

[12] = probe aXIP binding to arrayed compounds – biochemical, NeuroSMM set, 635/667 nm fluorescence, primary screen (AID 1119); conditions: small-molecule microarray, higher = more signal, called active from +8 up or from −8 down;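 further: probe is the protein aXip251-270 applied at 1 µg/mL to compound-printed slides; binding of probe to printed compounds measured as 667 nm fluorescence plus signal to noise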
[13] = probe aNOTCH3 binding on compound microarray – biochemical, small-molecule microarray, 635/667 nm fluorescence, primary screen (AID 1120); conditions: higher = more signal;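 further: probe is a biotin-tagged antibody raised against NOTCH3 rather than NOTCH3 protein; score merges spot fluorescence near 667 nm with spot signal to noise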
[14] = probe aNOTCH2 binding on compound microarray – biochemical, small-molecule microarray, 635/667 nm fluorescence, primary screen (AID 1121); conditions: higher = more signal;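 further: score merges feature fluorescence read at 667 nm with its signal to noise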
[15] = molecular target: Carbonic anhydrase 2 (Homo sapiens) (UniProt P00918); test: compounds binding carbonic anhydrase 2 – biochemical, small-molecule microarray, Alexa647-labelled CAII, profiling panel (AID 1122); conditions: CAII-A647 binding fluorescence, higher = more signal
[16] = COS7 lysate on small-molecule microarray, probe aHis, 635 nm (AID 1123); conditions: COS7 cell lysate, fluorescence, higher = more signal;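 further: z-score combines 667nm fluorescence intensity with signal-to-noise per printed compound spot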
[17] = probe aLAP1 signal on lysate-treated microarray – cell lysate, small-molecule microarray, COS7 lysate, primary screen (AID 1124); conditions: probe aLAP1, fluorescence, higher = more signal;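 further: lysate comes from COS7 cells expressing LAP1 and is applied at 0.3 µg/mL; score merges spot fluorescence near 667 nm with signal-to-noise over triplicate slides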
[18] = test system: Sam68 (KHDRBS1); test: compounds binding KHDRBS1 protein – biochemical, small-molecule microarray, 635 nm fluorescence, primary screen (AID 1125); conditions: higher = more signal;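 further: score merges 667 nm channel intensity with signal to noise over triplicate slides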
[19] = test system: Chordin-like protein 2 (CHRDL2); test: compounds binding chordin-like 2 – biochemical, small-molecule microarray, 635 nm fluorescence, primary screen (AID 1126); conditions: fluorescence 635 nm, higher = more signal;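 further: printed compound slides probed with Chrdl2 protein at 4 µg/mL for 1 h at 4 C; score merges 667 nm emission intensity with signal to noise over three replicate slides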
[20] = molecular target: Concanavalin-A (Canavalia ensiformis) (UniProt P02866); test: compounds binding concanavalin A lectin – biochemical, small-molecule microarray, Alexa647 label, 635 nm, artefact control for SMM control protein annotation, primary screen (AID 1127); conditions: ConA-A647 binding fluorescence, higher = more signal;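 further: z combines 667 nm emission intensity with signal-to-noise across three replicate slides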
Sequence of Concanavalin-A (Canavalia ensiformis) (P02866 whole entry, looked up): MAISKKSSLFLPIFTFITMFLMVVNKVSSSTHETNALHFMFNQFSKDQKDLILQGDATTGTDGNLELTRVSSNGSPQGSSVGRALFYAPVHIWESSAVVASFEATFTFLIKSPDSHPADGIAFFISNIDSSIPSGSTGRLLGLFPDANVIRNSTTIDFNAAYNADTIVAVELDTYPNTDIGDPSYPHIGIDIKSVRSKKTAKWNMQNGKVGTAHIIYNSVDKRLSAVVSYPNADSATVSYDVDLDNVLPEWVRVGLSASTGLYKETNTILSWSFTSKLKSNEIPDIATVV

Row | SMILES | composite z-score [1] | z-score [2] | composite z-score [3] | composite z-score [4] | composite z-score [5] | composite z-score [6] | composite z-score [7] | composite z-score [8] | composite z-score [9] | composite z-score [10] | composite z-score [11] | composite Z-score [12] | composite z-score [13] | composite z-score [14] | composite z-score [15] | composite z-score [16] | composite z-score [17] | composite z-score [18] | composite z-score [19] | composite z-score [20]
1 | CC(C)C[C@@H]1NC(=O)[C@H]2C[C@@H](C(=O)NCCCCCN)[C@@H](c3cccc(OCCO)c3)N2C1=O | -1.01 | 0.335 | -0.0189 | 0.331 | 0.422 | -0.103 | -0.138 | -0.157 | 2.08 | 1.03 | 0.299 | 1.26 (inactive) | -0.495 | -0.146 | 0.695 | 1.27 | 1.16 | 0.166 | 0.292 | 0.661
2 | COC(=O)[C@@]1(Cc2ccccc2CN=[N+]=[N-])N=C(c2ccc(OCCCO)cc2)O[C@H]1c1ccccc1CN=[N+]=[N-] | 0.445 | -2.92 | -2.01 | 0.0829 | 0.526 | 0.0733 | -0.156 | 0.96 | 1.1 | 0.0937 | -0.747 | -0.221 (inactive) | -0.15 | -0.101 | 0.885 | 1.77 | 0.017 | -0.63 | -1.42 | 0.114
3 | O=c1cccc(-c2ccco2)o1 | 0.582 | -0.574 | 0.758 | -0.221 | -1.23 | -0.0179 | 0.0952 | -0.0563 | 0.18 | 0.738 | 0.167 | 0.207 (inactive) | 0.0522 | -0.127 | 0.25 | 0.193 | 0.462 | 0.969 | 1.05 | 0.495
4 | CC(C)CNC(=O)[C@@]1(c2ccc([N+](=O)[O-])cc2)CC(=O)N(C2CCCCC2)[C@@H]1c1ccc(CO)cc1 | 0.292 | -1.07 | 0.155 | 0.1 | -0.151 | -0.0539 | -0.0553 | 0.323 | 2 | 0.0127 | 0.819 | 1.08 (inactive) | -0.191 | -0.123 | 0.714 | 2.05 | 0.571 | 0.244 | 0.0971 | 0.213
5 | CO[C@H]1O[C@H](CO)[C@@H](OC(=O)Nc2ccc(C#N)cc2)[C@@H]2OC(=O)[C@H](Cc3cccc(Br)c3)C/C=C/C[C@@H](Cc3cccc(Br)c3)C(=O)O[C@@H]12 | 1.02 | -3.4 | 0.721 | 0.211 | -0.121 | -0.104 | 0.326 | 0.886 | 0.318 | 0.764 | 0.348 | 0.656 (inactive) | 0.0935 | -0.0711 | 0.26 | 0.913 | 0.23 | 0.697 | 0.116 | 0.384
6 | CCOC(=O)C1=C[C@@H](C(C)(C)C)N(S(=O)(=O)c2ccc(C)cc2)[C@H]1c1ccc(C)cc1 | 0.974 | -1.04 | 0.424 | 1.81 | -0.0354 | 0.0479 | -0.0709 | 1.27 | 0.229 | 1.11 | 0.804 | 0.403 (inactive) | 0.305 | 0.0554 | 0.263 | 2.49 | 0.512 | 1.29 | 0.205 | 1.18
7 | [N-]=[N+]=NCc1ccccc1[C@@H]1OC(c2ccc(OCCCO)cc2)=N[C@]1(Cc1ccccc1N=[N+]=[N-])C(=O)NCCN1CCOCC1 | 1.4 | -1.66 | 0.466 | 0.969 | 0.0714 | 0.0944 | -0.0289 | 0.597 | 0.495 | 0.446 | 0.741 | 0.215 (inactive) | 0.202 | -0.0219 | 0.828 | 2.14 | 1.01 | 1.31 | 0.32 | 0.863
8 | O=C1C[C@@](C(=O)NCC(F)(F)F)(c2ccc([N+](=O)[O-])cc2)[C@@H](c2ccc(CO)cc2)N1CC12CC3CC(CC(C3)C1)C2 | 0.913 | -3.33 | 0.309 | 0.835 | 0.569 | 0.0044 | 0.315 | 0.542 | 1.31 | 0.987 | -0.191 | 1.68 (inactive) | 0.6 | 0.0345 | 0.502 | 2.17 | -0.0251 | 1.29 | 0.297 | 1.13
9 | COc1ccc(C(=O)Nc2cccc(CN3C(=O)[C@]4(O[C@H](CCn5cc([C@H](O)c6ccccc6)nn5)[C@@H]([Si](C)(C)c5ccc(OC)cc5)[C@@H]4C)c4ccccc43)c2)cc1 | 1.38 | -5.19 | 0.126 | -0.0002 | -0.614 | -0.13 | -0.0793 | 0.189 | 0.361 | 1.09 | -0.215 | -0.213 (inactive) | 0.0916 | -0.0986 | 0.169 | 0.18 | -0.206 | 0.962 | 0.153 | 0.587
10 | CCCCCN1CC=CC23O[C@@H]4/C=C\CCC(C)OC(=O)C4[C@H]2C(=O)N(CCCCCCO)[C@@H]3C1=O (stereo not given in full) | 0.342 | 0.499 | -0.78 | -0.384 | 0.369 | -0.202 | -0.0146 | -0.12 | 0.171 | -0.267 | 0.548 | 0.928 (inactive) | -0.311 | -0.164 | 0.781 | 0.84 | 1.57 | 0.623 | -0.41 | -0.296
11 | CCCCC(=C=CC[C@H](O)c1ccc(OCCO)cc1)C[C@H](O)c1cc(Cl)cc(Cl)c1O | 0.584 | -1.63 | 0.0916 | 0.0258 | -0.0211 | -0.198 | -0.153 | 0.452 | 0.849 | 0.779 | 0.377 | 0.671 (inactive) | -0.0178 | -0.133 | 0.456 | 0.271 | 0.163 | 0.805 | 0.44 | 0.72
12 | O=C1O[C@H](c2ccccc2)[C@H](c2ccccc2)N2[C@H]1[C@@H](C(=O)O)[C@]1(C(=O)Nc3ccc(C#CC4(O)CCCCCC4)cc31)[C@H]2c1ccc(O)cc1 | 0.628 | -0.772 | -0.114 | 0.277 | 0.431 | -0.124 | 0.0611 | -0.291 | -0.0781 | -0.0118 | 0.143 | 0.25 (inactive) | -0.15 | -0.0999 | 0.811 | 0.609 | 0.0189 | 0.553 | 0.224 | 0.437
